D3 ag = D3 dopamine receptor (human) agonism; P35462; D3R DiscoveRx beta-arrestin cells, luminescence, 90 min; max activation, %; 410,000 compounds, 0.58% hits; in the data active = max activation above about 30%; also: 0% is about no effect
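Agonist mode: compounds and dopamine controls were applied to plated cells for 90 min at 37 degrees C after an overnight attachment at 1500 cells/well. Luminescent read-out followed 30 - 60 minutes at room temperature with DiscoveRx detection reagent.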
CBFb-RUNX1 inh = inhibitors of human CBF-beta and RUNX1 interaction | Q01196+Q13951 | AlphaScreen CBFb-His/RUNX1-biotin binding, biochemical | Potency, µM (highest dose often 59.8 µM), for inactives: at the top dose activity, negative = inhibition, most hits filed as inhibitors | 230,000 tested, under 10 active | AID 1477; also: % of control where 0% means no effect
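AlphaScreen binding: CBFb-His and RUNX1-biotin (30 nM each) preincubated 20 min, compound added for 15 min, then nickel and streptavidin beads for 90 min, all at room temperature. Disruption of the interaction by any mechanism counts as activity.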
MBNL1-CUG inh = MBNL1-poly(CUG) RNA binding inhibition; Q9NR56; TR-FRET MBNL1-His/biotin-(CUG)12 binding, 665/545 ratio; Potency, µM (series often up to 57.5 µM), for the others: at the highest dose activity change, negative = inhibition, usual class: inhibitors; 280,000 compounds, 0.036% hits; active = well fitted inhibition curve with a large enough effect in the signal ratio, with a control signal flat, not every such curve was filed as active; inconclusive = small, poorly fitted or top-dose-only effect, or effect the other way, or a change in a side signal; inactive = no such curve, though single readings can be large or run the other way; the % refers to the signal ratio; also: potency is read from the fitted curve at half-maximal effect; % is scaled to controls: 0 for no effect and ±100 for the full control effect
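Compounds (final 92 nM to 58 uM) are added to His-tagged MBNL1 and biotin-(CUG)12, then terbium anti-His antibody and streptavidin-XL665 (5 nM final). After 60 min at room temperature, the 665/545 nm ratio is read.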
PTHR1 ag = PTHR1 (human) receptor agonism; Q03431; HEK293 GP2 PTHR1 cells, GloSensor cAMP luminescence, 1 h; Potency, µM (series often up to 115 µM), without a hit: top-dose activation, actives largely listed as activators; 410,000 compounds, 0.075% hits; also: potency is read from the fitted curve at half-maximal effect; nearly all actives have a fitted effect of over 55% in size
Target sequence (Q03431 whole entry, looked up): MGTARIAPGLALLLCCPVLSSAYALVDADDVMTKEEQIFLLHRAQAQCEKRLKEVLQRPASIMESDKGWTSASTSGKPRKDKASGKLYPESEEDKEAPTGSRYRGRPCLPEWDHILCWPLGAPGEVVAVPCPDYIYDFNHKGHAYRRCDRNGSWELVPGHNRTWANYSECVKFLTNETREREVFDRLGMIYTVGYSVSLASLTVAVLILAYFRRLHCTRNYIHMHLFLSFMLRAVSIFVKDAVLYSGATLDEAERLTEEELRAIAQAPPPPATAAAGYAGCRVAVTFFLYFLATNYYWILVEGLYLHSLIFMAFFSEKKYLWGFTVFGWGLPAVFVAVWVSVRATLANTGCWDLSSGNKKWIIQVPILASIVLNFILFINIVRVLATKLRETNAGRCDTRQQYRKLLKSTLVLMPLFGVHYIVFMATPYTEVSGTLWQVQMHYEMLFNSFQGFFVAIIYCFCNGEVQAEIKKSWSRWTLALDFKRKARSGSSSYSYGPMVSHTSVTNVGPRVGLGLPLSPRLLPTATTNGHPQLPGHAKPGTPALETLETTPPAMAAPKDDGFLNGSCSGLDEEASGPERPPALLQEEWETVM
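HEK-293-derived GP2 cells expressing PTHR1 and a GloSensor cAMP reporter, 3,000/well, plated overnight, given luciferin plus IBMX (each 0.5 mM as added) for 1 h at 37 °C, then compound for 1 h at 37 °C. Luminescence was read after 15 min at room temperature.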
DRD3 antagonist = blocks the human D3 dopamine receptor | P35462 | 360,000 compounds, 2.5% hits | AID 652054 | D3R cells, DiscoveRx beta-arrestin luminescence, antagonist mode; hits give low values | max response, negative = inhibition, %; in the data active = max response below about -50%; inconclusive = no clear call, values can overlap the other calls; also: % is scaled to controls: 0 for no effect and ±100 for the full control effect
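Cells plated overnight at 1500 cells/well, then exposed to library compounds with dopamine controls for 90 minutes at 37 degrees C. DiscoveRx reagent added for 30–60 minutes at room temperature; luminescence read, quantitative HTS format.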
Integrin act MD = integrin-mediated muscular dystrophy alleviation activation; Potency, µM (top dose mostly 38.3 µM), without a hit: at the highest dose activation, most hits filed as activators; 350,000 compounds, 0.064% hits; AID 624291; alpha7betagal myoblasts, beta-gal FDG fluorescence, 48 h;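 also: potency is read from the fitted curve at half-maximal effect; 100% = response of the positive control SU9516; nearly all actives have a fitted effect of over 60% in size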
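Alpha7betagal+/- myoblasts (passage 13) were plated 16-24 hr, then exposed to compounds (1:260 dilution of DMSO stock) for 48 hours at 37C. After MPER lysis, β-galactosidase reporter activity was read as FDG fluorescence (ex 480/em 540) after 30 minutes.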
* marks the source's active call; other numbers are inactive results; i = inactive; ? = inconclusive; . = no result given; [ ] = another dose, or the depositor's remark. Hits are enriched below; roughly 2.8% of the tested compounds scored in any of these assays. Unless noted, calls follow the shape of the dose curve; as a rule, active = well fitted curve in the direction sought with a large enough effect; inconclusive = small, poorly fitted or top-dose-only effect, or another doubt; inactive = no such curve, though single readings can be large; an effect the other way counts as inactive or inconclusive.

SMILES	D3 ag	CBFb-RUNX1 inh	MBNL1-CUG inh	PTHR1 ag	DRD3 antagonist	Integrin act MD
CC(=O)/C(N=Nc1cc2c(cc1[N+](=O)[O-])OCCO2)=C(\C)O	-8	2%	12%	-12%	7	3%
COc1ccc2cc(C(=O)N/N=C/c3sc4ccccc4c3O)ccc2c1	2	.	?	i	?	15%
Cc1ccccc1N1CCN(Cc2ccc([N+](=O)[O-])o2)CC1	-21	.	?	i	-3	-22%
COc1ccc(C(CNC(=O)c2cc(S(=O)(=O)N3CCCCC3)ccc2C)N2CCCC2)cc1 (stereo not drawn)	-15	.	.	13%	?	19%
Cc1ccc(C)c(Oc2ncnc(N)c2[N+](=O)[O-])c1	2	0%	?	-5%	2	-8%
CC1(C)NC(=O)N(CCCCOc2ccccc2[N+](=O)[O-])C1=O	.	-3%	?	.	.	.
O=C1C2CCCN2C(=O)N1CCCCN1CCN(c2ccccc2)CC1 (stereo not drawn)	30	4%	7%	-4%	-24	2%
CCOC(=O)CCCCC(=O)c1[nH]c(=O)[nH]c1CSCCO	-11	?	3.5µM*	-18%[57.5 µM]	17	14%
CCCCN(C)C(=O)c1sc(=O)n(Cc2c(C)cccc2C)c1C	-8	.	.	-12%	?	.
O=C(Nc1ccc(F)cc1)OCCN1CCN(Cc2ccccc2)CCC1=O	-14	-7%[89.1 µM]	2%	-29%	-10	20%
O=C1C2C(C(=O)N1/N=C/c1ccc([N+](=O)[O-])o1)C1C=CC2C12CC2 (stereo not drawn)	2	2%	?	-14%	-6	-51%
O=C(C1=C[C@H](c2coc3ccccc3c2=O)C[C@H](OCc2ccc(CO)cc2)O1)N1CCN(Cc2ccc3c(c2)OCO3)CC1	-50	-8%	10%	16%	-50*	-13%
COc1cccc2c(SCC(=O)N/N=C/c3ccc(O)c(O)c3)cc(C)nc12	31*	?	16%	-8%	5	?
Cc1ccc(NS(=O)(=O)c2cccc(C(=O)NC3CCN(Cc4ccccc4)CC3)c2)cc1	-22	.	.	-37%	?	-49%
Cc1ccc(OCCn2ccnc2)c(C)c1	-3	.	0%	-8%	-21	?
COc1cc(OC)cc(-n2nnnc2SCC(=O)NC2CCCC2)c1	3	1%	-5%	i	-71*	-27%
O=C(Cc1ccccc1Cl)N/N=C/c1cccnc1	0	.	18%	i	-14	0%
CCC(c1nnnn1C(C)(C)C)N1CCN(C/C=C/c2ccccc2)CC1 (stereo not drawn)	-8	.	.	-5%	-80*	.
COC(=O)[C@]12CCCCC=C1N(Cc1ccc(Cl)cc1Cl)C(=O)[C@H](CC(=O)N1CCN(C(=O)C3CC3)CC1)C2	3	.	.	i	38	.
CC(Nc1ccc(Cl)cc1)c1cc(Cl)ccc1O (stereo not drawn)	-1	1%	-1%	-35%[57.5 µM]	-55*	-16%
C#CCN(C#N)c1nc(NCC)nc(NC(C)C)n1	-4	17%	-4%	-5%	-6	-14%
CNC(=O)NC(=O)CSc1nc2sccc2c(=O)n1-c1ccccc1	-6	.	0%	4%	9	-31%
COC(=O)C1CCCN1C(=O)C1CCCN1C(=O)CNC(=O)OCc1ccccc1 (stereo not drawn)	2	6%	-2%	i	-54*	9%[1.53 µM]
COc1ccccc1CN1CCN(S(=O)(=O)c2ccccc2)CC1	-3	-1%	-9%	-12%[57.5 µM]	-68*	8%
CO[C@H]1C=CO[C@@]2(C)Oc3c(C)c(O)c4c(O)c(c(C=NN5CCN(C)CC5)c(O)c4c3C2=O)NC(=O)C(C)=CC=C[C@H](C)[C@H](O)[C@@H](C)[C@@H](O)[C@@H](C)[C@H](OC(C)=O)[C@@H]1C	-39	?	?	-5%	-76*	.
SMILES	D3 ag	CBFb-RUNX1 inh	MBNL1-CUG inh	PTHR1 ag	DRD3 antagonist	Integrin act MD
CCC(CC)N1CCN(C(=O)c2cc(OC)c(OC)c(OC)c2)CC1	13	.	-9%	-15%	11	23%
Cc1cc([N+](=O)[O-])nn1CC(=O)N/N=C/c1ccccc1O	4	-21%	22%	-22%	13	-36%
Cc1ccc(C(=O)OCCN2CCN(c3ncc(C(F)(F)F)cc3Cl)CC2)cc1	-16	3%	-7%	-7%[57.5 µM]	-83*	-5%
CCCCC1C(=O)N(c2ccccc2)N(c2ccc(O)cc2)C1=O (stereo not drawn)	-9	17%	.	-50%	-74*	.
CC1CC=CC2C1C(=O)N(Cc1ccccc1)C2c1ccc(-c2cc3ccccc3s2)cc1F (stereo not drawn)	.	12%	.	.	.	.
CN(C(=O)COC(=O)c1ccccc1C(=O)N1CCN(c2ccccc2)CC1)c1ccccc1	4	17%	.	-12%	12	0%
COc1ccccc1N1CCN(CCCN2C(=O)C3CCCN3C2=O)CC1 (stereo not drawn)	-13	.	.	-14%	-83*	-7%
c1ccc(-c2ccccc2OCCCCN2CCCCCC2)cc1	-3	?	-2%	-17%	-86*	-63%
COc1cccc(C(=O)NCCS(=O)(=O)N2CCCC2)c1	-5	.	.	i	-63*	-9%
Cc1ccc(-c2noc(-c3ccc(NCc4ccco4)c([N+](=O)[O-])c3)n2)cc1	-4	.	.	i	.	.
O=C(CN(C(=O)CNS(=O)(=O)c1ccccc1)C1CCCC1)NCC1CCCO1 (stereo not drawn)	2	-1%	-2%	i	-53*	-19%
CCCCN(CC)CCCNC(=S)Nc1ccc2nc(N3CCN(CC)CC3)cc(C)c2c1	12	13%	-12%	i	-54*	-66%
O=C(Cn1nnc2ccccc21)c1ccc(Cl)cc1	5	0%	3%	19%	-6	?
CC(C)C(O)(C#CCN1CCCCCC1)c1ccccc1 (stereo not drawn)	-10	2%	0%	i	-60*	-32%
Cc1cccc(-c2nc3ccccc3c(=O)n2NC(=O)c2cccs2)c1	-2	2%	-1%	-26%	-8	9%
Fc1ccc(-c2cc3nc4c(c(N5CCOCC5)n3n2)CCCC4)cc1	47*	23%	-4%	i	46	0%
FC(F)(F)c1ccccc1/C=N/n1c(COc2ccccc2)n[nH]c1=S	-6	.	0%	-17%	-6	8%

Compound activity: PubChem BioAssay, National Center for Advancing Translational Sciences (NCATS)
